PubChem BioAssay (NCI)
About 83,000 compounds went through this panel and 20% of them were active in at least one assay; those are over-represented in the sample as a whole.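 Note: values are percent growth. 100 is the growth of untreated cells, values between 100 and 0 indicate rising inhibition; between -100 and 0 indicates cell death.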 Active and inactive are the calls of the source. Rule for the calls: active = growth percent below 10; inactive = the rest.

Test system: SK-MEL-5 melanoma
Assay: NCI-60 one-dose screen, 48 h (100 = growth as untreated, 0 = no growth, -100 = all killed)
Conditions: 10 µM unless noted

SMILES	growth
Nc1ccc2c(c1)/C(=N/O)c1cc([N+](=O)[O-])ccc1-2	80.9% (inactive)
CC(=O)n1c2ccccc2c2ccccc21	108% (inactive)
Fc1ccc(-c2nnc(/C=C/c3cn(-c4ccccc4)nc3-c3ccccc3)o2)cc1	105% (inactive)
COc1cc(/C=C/C(=O)c2ccc(F)cc2)ccc1OCCCCCOc1cc2c(cc1OC)C(=O)N1CCCC1C=N2 (stereo unspecified)	-78.1% (active)
O=C(Nc1nc(-c2ccccc2)cs1)c1cc(O)c(O)c(O)c1	44.1% (inactive)
O=C1/C(=C/c2ccc3cccc(Cl)c3n2)SC(=S)N1CCc1ccc(O)cc1	95.8% (inactive)
O=C(NCCc1ccccc1)C1CCC(=O)N1Cc1ccc(Br)cc1 (stereo unspecified)	101% (inactive)
Cn1c(=O)c2c(nc(Br)n2CCC(=O)Nc2ccc(F)cc2)n(C)c1=O	111% (inactive)
Cc1cc(C(C)(C)C)cc(C)c1CC1=NCCN1	96.7% (inactive)
Cc1c(C)c(N2C(=O)C=CC2=O)c(C)c(C)c1N1C(=O)C=CC1=O	109% (inactive)
c1ccc2cc(C[n+]3ccn(CCCCCCCn4cc[n+](Cc5ccc6ccccc6c5)c4)c3)ccc2c1	-5.55% (active)
Cc1cc(NC(=O)Nc2cc(Cl)ccc2C)no1	102% (inactive)
COc1cc(C(=O)/C=C/c2cccnc2Nc2ccccc2)cc(OC)c1OC	-99.4% (active)
O=[N+]([O-])c1cnc(Sc2ccncn2)c([N+](=O)[O-])c1	92% (inactive)
O=C(Nc1cccc2ccccc12)c1cc2c(cc1Br)OCO2	99.2% (inactive)
CCOC(=O)c1c2c(c(C)n1Cc1ccccc1)-c1nc(N)ncc1CC2	105% (inactive)
